# Results taken from PubChem BioAssay.
# Several values for one entry are separate records, joined by “and”; a condition that tells them apart may be missing. Identical values can stand only once. Activity calls are given as the source filed them. Unless noted, the rule behind the calls is not given here.
# Assays:
# [1] = P. berghei load reduction in hepatocytes – cell-based, HepG2, luciferase luminescence, HepG2 viability, primary screen (AID 624349; in the data active = parasite load remaining mostly below about 12%, no sharp cut-off; inactive = mostly above about 10%;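 note: 100% = mean of DMSO negative control wells on the same plate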); conditions: P. berghei liver stage in HepG2, luciferase luminescence, concentration not given here; parasite load remaining: stronger effect = lower value; viability: measured here: HepG2 viability without parasites
# [2] = signal quenchers or enhancers, Cy5 substrate/SSB – biochemical, NIH Clinical Collection, E. coli SSB, artefact control for HCV NS3 helicase inhibitor project (AID 743268); conditions: Cy5-oligo bound E. coli SSB, fluorescence interference
# [3] = test system: Hepatitis C virus NS3 helicase; assay: blockers of NS3h binding to DNA – biochemical, fluorescence polarization, NIH Clinical Collection, primary screen (AID 743270); conditions: NS3 helicase binding to Cy5-dT15 DNA, stronger effect = higher value, concentration not given here
# [4] = target: Single-stranded DNA-binding protein (Escherichia coli (strain K12)) (UniProt P0AGE0); assay: SSB-ssDNA binding inhibitors – biochemical, fluorescence polarization, NIH Clinical Collection, counter-screen for HCV NS3 helicase inhibitor project (AID 743271; in the data active = inhibition above about 28%); conditions: E. coli SSB-DNA binding, stronger effect = higher value, concentration not given here
# [5] = compounds distorting NS3 helicase fluorescence signal – biochemical, NIH Clinical Collection, artefact control for HCV NS3 helicase inhibitor project (AID 743272); conditions: fluorescence interference counterscreen, HCV NS3 helicase assay; stronger effect = lower value;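 note: HCV NS3 helicase with a Cy5 labelled single stranded DNA probe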
# [6] = Wnt pathway potentiators raising nuclear beta-catenin – imaging, WNT3A-conditioned medium, mouse C2C12, NPC library, primary screen (AID 1117326; in the data active = nuclear beta-catenin stimulation mostly above about 4.2%, no sharp cut-off; inactive = mostly below about 10%); conditions: stronger effect = higher value
# [7] = stimulators of insulin release from INS-1E, primary screen, cell-based, 5 mM glucose, NPC library (AID 1117329;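 active = compound raises insulin release from rat beta cells at 5 mM glucose, no numeric limit stated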); conditions: rat INS-1E insulin secretion, at 10 µM, stronger effect = higher value
# [8] = growth inhibition of GSK3B-pretreated HCT116 cells – cell-based, CellTiter-Glo, 0.2 to 20 µM (AID 1117336;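 active = compounds lowering colon cancer cell viability after pretreatment blocking the GSK3B kinase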); conditions: HCT116 viability after GSK3B inhibitor, at 20 µM, stronger effect = higher value
# [9] = inhibition of endothelial tube formation, primary screen, imaging, VEGF stimulated, CD31 staining, tube area, NPC library (AID 1117340;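 active = compound that reduces growth-factor-driven endothelial tube area in a mixed cell culture, no cutoff stated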); conditions: VEGF-stimulated ADSC/ECFC co-culture, at 10 µM, stronger effect = higher value
# [10] = GLP1 release stimulators, primary, NCI-H716, NPC library (AID 1117341;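 active = compound raises GLP1 secretion from the human gut endocrine cells, with no numeric limit stated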); conditions: NCI-H716 cells, at 10 µM, stronger effect = higher value
# [11] = HCT116 colon cancer cell growth inhibition, primary screen, CellTiter-Glo luminescence, NPC library (AID 1117342;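 active = compounds that lower survival of HCT116 colon cancer cells in the luminescence readout, no numeric limit stated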); conditions: at 20 µM (top of the series)
# [12] = reduced SW480 viability measured with CellTiter-Glo, NPC library, primary (AID 1117343;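 active = compounds that lower viability of the colon cancer cells in the luminescence readout, with no numeric limit stated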); conditions: CellTiter-Glo luminescence; at 20 µM (top of the series)
# [13] = NPC library primary testing for decreased DLD-1 cell viability via CellTiter-Glo (AID 1117346;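 active = compounds that lower survival of DLD-1 colon cancer cells in the luminescence readout, no cutoff given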); conditions: DLD-1 viability, CellTiter-Glo luminescence; at 20 µM (top of the series)
# [14] = target: 6-phosphogluconate dehydrogenase, decarboxylating (Homo sapiens) (UniProt P52209); assay: inhibition of human phosphogluconate dehydrogenase – biochemical, recombinant enzyme, NADPH absorbance, primary screen (AID 1159550;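 active = at least 20% inhibition of 6-phosphogluconate dehydrogenase activity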); conditions: recombinant 6PGD, NADPH absorbance 341 nm; at 10 µM; stronger effect = higher value
# Chain of 6-phosphogluconate dehydrogenase, decarboxylating (Homo sapiens) (P52209 whole entry, looked up): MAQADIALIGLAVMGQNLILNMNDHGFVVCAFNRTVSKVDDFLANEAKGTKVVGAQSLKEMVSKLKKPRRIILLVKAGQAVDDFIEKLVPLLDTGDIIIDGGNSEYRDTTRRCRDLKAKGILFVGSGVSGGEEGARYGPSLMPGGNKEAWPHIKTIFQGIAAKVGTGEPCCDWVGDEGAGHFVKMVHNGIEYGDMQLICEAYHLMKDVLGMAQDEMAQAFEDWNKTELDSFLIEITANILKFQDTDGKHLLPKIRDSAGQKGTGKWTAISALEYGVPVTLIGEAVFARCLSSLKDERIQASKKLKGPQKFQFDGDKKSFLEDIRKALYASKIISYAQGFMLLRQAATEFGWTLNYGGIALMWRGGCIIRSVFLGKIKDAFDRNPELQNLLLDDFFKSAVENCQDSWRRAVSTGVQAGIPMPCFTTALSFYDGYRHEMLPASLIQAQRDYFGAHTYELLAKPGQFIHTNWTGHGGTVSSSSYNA
# [15] = viability loss with induced miR-34 in A549 – imaging, A549 dox-inducible miR-34, nuclei and caspase counts, primary screen (AID 1347080;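 active = compounds whose cell count with miR-34 switched on is under 0.7 times the count with it off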); conditions: A549 miR-34 inducible, Hoechst nuclei count, 48 h
# [16] = MELAS cybrid and Rieske KO viability enhancers – cell-based, MELAS cybrids, Rieske KO mouse fibroblasts, CellTiter-Glo, primary screen (AID 1508586;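 active = mean z-score across replicates of 1.96 or higher in either the MELAS or the Rieske mutant cell line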;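 note: z relative to plate mean and SD of compound and empty wells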); conditions: low glucose
# [17] = target: NAD(+) hydrolase SARM1 (Homo sapiens) (UniProt Q6SZW1); assay: blocking NAD cleavage by SARM1 SAM-TIR – cell lysate, NAD-Glo luminescence (AID 1508614;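 active = compound whose remaining NAD level is above about 45 nM, limit read from the data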;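 note: higher remaining NAD means stronger inhibition of SARM1 NADase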); conditions: SAM-TIR HEK293T lysate NADase, at 1 µM, stronger effect = higher value
# Chain of NAD(+) hydrolase SARM1 (Homo sapiens) (Q6SZW1 whole entry, looked up, the tested form may be a part): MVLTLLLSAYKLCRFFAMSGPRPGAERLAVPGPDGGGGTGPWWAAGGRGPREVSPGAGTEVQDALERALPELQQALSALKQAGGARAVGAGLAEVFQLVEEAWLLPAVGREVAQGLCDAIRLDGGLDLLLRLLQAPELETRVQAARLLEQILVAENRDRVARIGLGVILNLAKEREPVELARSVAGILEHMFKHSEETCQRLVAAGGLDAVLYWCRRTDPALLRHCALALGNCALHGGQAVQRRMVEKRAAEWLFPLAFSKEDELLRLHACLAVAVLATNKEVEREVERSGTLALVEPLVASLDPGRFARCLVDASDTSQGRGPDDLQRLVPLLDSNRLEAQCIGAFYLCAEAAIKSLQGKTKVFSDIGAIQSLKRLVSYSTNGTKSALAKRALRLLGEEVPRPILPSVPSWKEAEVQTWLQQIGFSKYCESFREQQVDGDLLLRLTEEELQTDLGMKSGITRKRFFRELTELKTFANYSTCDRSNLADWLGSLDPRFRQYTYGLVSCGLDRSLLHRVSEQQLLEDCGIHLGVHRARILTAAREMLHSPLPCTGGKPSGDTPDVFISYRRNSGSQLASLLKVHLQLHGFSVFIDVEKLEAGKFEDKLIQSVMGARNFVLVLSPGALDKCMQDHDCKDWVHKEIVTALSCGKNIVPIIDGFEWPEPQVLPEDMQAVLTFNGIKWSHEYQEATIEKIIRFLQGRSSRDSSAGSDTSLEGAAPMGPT
# [18] = target: Mitogen-activated protein kinase 7 (Homo sapiens) (UniProt Q13164); assay: Gal4-ERK5 driven luciferase induction – cell-based, HTS, primary screen (AID 1508626;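 active = luciferase signal above three times the same-plate solvent-only control wells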;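 note: luciferase driven by Gal4-ERK5 fusion binding five Gal4 sites before minimal TATA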); conditions: HeLa Gal4-ERK5 transactivation, 18 h, at 5 µM, stronger effect = higher value
# Chain of Mitogen-activated protein kinase 7 (Homo sapiens) (Q13164 whole entry, looked up, the tested form may be a part): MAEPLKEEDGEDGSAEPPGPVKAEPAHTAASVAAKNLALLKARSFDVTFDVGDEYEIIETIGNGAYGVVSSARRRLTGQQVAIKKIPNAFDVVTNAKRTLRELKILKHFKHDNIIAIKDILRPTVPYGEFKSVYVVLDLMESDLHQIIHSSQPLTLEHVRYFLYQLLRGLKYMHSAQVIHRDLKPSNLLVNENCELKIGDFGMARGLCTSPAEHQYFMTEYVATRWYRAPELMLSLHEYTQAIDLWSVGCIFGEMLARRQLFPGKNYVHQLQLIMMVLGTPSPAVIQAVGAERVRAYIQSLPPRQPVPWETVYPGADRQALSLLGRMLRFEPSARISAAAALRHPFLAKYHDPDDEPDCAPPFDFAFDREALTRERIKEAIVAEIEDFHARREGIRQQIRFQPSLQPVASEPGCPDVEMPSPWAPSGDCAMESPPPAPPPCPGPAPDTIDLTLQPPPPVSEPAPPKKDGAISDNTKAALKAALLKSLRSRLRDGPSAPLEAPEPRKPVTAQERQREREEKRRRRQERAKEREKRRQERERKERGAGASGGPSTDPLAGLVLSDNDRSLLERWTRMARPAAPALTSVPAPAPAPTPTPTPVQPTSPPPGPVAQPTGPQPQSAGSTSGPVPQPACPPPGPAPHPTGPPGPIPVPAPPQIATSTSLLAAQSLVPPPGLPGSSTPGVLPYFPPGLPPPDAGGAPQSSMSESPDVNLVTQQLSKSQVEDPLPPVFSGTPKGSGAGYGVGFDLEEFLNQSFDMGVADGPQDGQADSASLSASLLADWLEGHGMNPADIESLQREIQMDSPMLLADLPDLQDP
# [19] = test system: F380Y; assay: BK channel mutant inhibitors and activators – cell-based, U2OS BacMam, thallium flux, beta subunits, selectivity assay, profiling panel (AID 1259406;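 active = thallium flux through the channel raised or lowered by more than 3 SD from vehicle-only wells, actives on both sides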;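 note: initial slope of Thallos dye fluorescence rise after thallium is added; log ratio against the mean of 0.3% DMSO vehicle wells on the same plate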); conditions: U2OS BacMam BK variants, at 30 µM
# [20] = stronger effect = lower value, cell number ratio, induced over uninduced
# [21] = measured here: relative caspase fold change +Dox/-Dox
# [22] = measured here: total cells with miR-34 induction, stronger effect = lower value
# [23] = measured here: total cells without miR-34 induction
# [24] = MELAS cybrid survival, CellTiter-Glo 48 h, stronger effect = higher value
# [25] = Rieske KO mouse fibroblast survival, CellTiter-Glo 72 h
compound,measurement,setting,value
COc1cc([C@@H]2c3cc4c(cc3[C@H](O)[C@H]3COC(=O)[C@H]23)OCO4)cc(OC)c1OC,parasite load remaining,[1],94.8% (inactive) and 112% (inactive) and 73% (inactive)
same,viability,[1],107% and 103% and 113%
same,fluorescence ratio,[2],1.01 (inactive)
same,inhibition,[3],-0.45% (inactive)
same,inhibition,[4],1.05% (inactive)
same,fluorescence ratio,[5],1.03 (inactive)
same,nuclear beta-catenin stimulation,[6]; at 10 µM,81% (active)
same,nuclear beta-catenin stimulation,"[6]; stimulation, at 2 µM",77%
same,insulin secretion stimulation,[7],1.25% (inactive)
same,viability decrease,[8],102% (active)
same,tube area decrease,[9],109% (active)
same,GLP1 secretion stimulation,[10],2% (inactive)
same,inhibition of viability,[11],73.1% (active)
same,viability decrease (inhibition),[12],49.9% (inactive)
same,viability decrease (inhibition),[13],64% (active)
same,inhibition,[14],10.7% (inactive)
same,fold change,[15]; [20],1.05 (inactive) and 1.04 (inactive) and 0.981 (inactive)
same,fold change,[15]; [21],0.525 and 0.993 and 1.97
same,cell count,[15]; [22],2300 and 1910 and 1870
same,cell count,[15]; [23],2200 and 1830 and 1900
same,z-score,[16]; [24],-2.59 (inactive)
same,z-score,[16]; [25],1.94
same,remaining NAD,[17],10 nM (inactive)
same,luciferase signal,[18],92 AU (inactive)
same,log fold change Tl+ flux,[19],0.0196 (inactive)
C[C@]12C=CC(=O)C=C1CC[C@@H]1[C@@H]2C(=O)C[C@@]2(C)[C@H]1CC[C@]2(O)C(=O)CO,fluorescence ratio,[2],0.107 (active)
same,inhibition,[3],-0.45% (inactive)
same,inhibition,[4],-1.24% (inactive)
same,fluorescence ratio,[5],0.95 (inactive)
same,nuclear beta-catenin stimulation,[6]; at 10 µM,0.6% (inactive)
same,nuclear beta-catenin stimulation,"[6]; stimulation, at 2 µM",0.8%
same,insulin secretion stimulation,[7],-2.5% (inactive)
same,viability decrease,[8],-21.3% (inactive)
same,tube area decrease,[9],-13.7% (inactive)
same,GLP1 secretion stimulation,[10],0.9% (inactive)
same,inhibition of viability,[11],-8.2% (inactive)
same,viability decrease (inhibition),[12],-6.4% (inactive)
same,viability decrease (inhibition),[13],-11.6% (inactive)
same,inhibition,[14],-6.11% (inactive)
same,fold change,[15]; [20],0.98 (inactive) and 0.843 (inactive) and 0.886 (inactive)
same,fold change,[15]; [21],1.65 and 0.777 and 1.15
same,cell count,[15]; [22],10300 and 7950 and 9680
same,cell count,[15]; [23],10500 and 9420 and 10900
same,z-score,[16]; [24],0.134 (inactive) and 0.541 (inactive)
same,z-score,[16]; [25],-0.259 and 0.148
same,remaining NAD,[17],10 nM (inactive)
same,luciferase signal,[18],28 AU (inactive)
same,log fold change Tl+ flux,[19],0.00715 (inactive)
CC(C)C1CCC(C(=O)N[C@H](Cc2ccccc2)C(=O)O)CC1 (stereo partly drawn),parasite load remaining,[1],83.5% (inactive) and 55.1% (inactive)
same,viability,[1],68.8% and 167%
same,fluorescence ratio,[2],1.01 (inactive)
same,inhibition,[3],-0.4% (inactive)
same,inhibition,[4],2.98% (inactive)
same,fluorescence ratio,[5],0.74 (active)
same,nuclear beta-catenin stimulation,[6]; at 10 µM,-0.5% (inactive)
same,nuclear beta-catenin stimulation,"[6]; stimulation, at 2 µM",0.2%
same,insulin secretion stimulation,[7],49.4% (active)
same,viability decrease,[8],-22.6% (inactive)
same,tube area decrease,[9],-2.3% (inactive)
same,GLP1 secretion stimulation,[10],2.1% (inactive)
same,inhibition of viability,[11],-6.47% (inactive)
same,viability decrease (inhibition),[12],1% (inactive)
same,viability decrease (inhibition),[13],-23.8% (inactive)
same,inhibition,[14],0.904% (inactive)
same,fold change,[15]; [20],0.871 (inactive)
same,fold change,[15]; [21],1.37
same,cell count,[15]; [22],8810
same,cell count,[15]; [23],10100
same,z-score,[16]; [24],-0.215 (inactive) and -1.18 (inactive)
same,z-score,[16]; [25],-0.618 and -0.816
same,remaining NAD,[17],10 nM (inactive)
same,luciferase signal,[18],80 AU (inactive)
same,log fold change Tl+ flux,[19],-0.00809 (inactive)
